From PubChem BioAssay (EPA / NIEHS) come the findings set out here.

Results filed as inconclusive are left out. The source made the active and inactive calls. Rule for the calls, unless noted: active = hit-call score of the fitted dose curve at least 0.9, where 1 is the maximum; inactive = score below 0.9.

In experiment [1] the target is Retinoic acid receptor RXR-alpha (Homo sapiens) (UniProt P19793). Kind of experiment: ATG_RXRa_TRANS: Attagene TRANS-FACTORIAL HepG2 Assay for human Retinoid X Receptor alpha (RXRa) (AID 2283012; active = hit-call score of the fitted dose curve at least 0.9, where 1 is the maximum). The procedure, abridged: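 Read-out: fluorescent reporter-transcript fragments quantified by capillary electrophoresis after RT-PCR. Transiently transfected HepG2 cells carrying GAL4-UAS reporters and NR-GAL4 chimeras were exposed to chemical for 24 h; activity scored as increase over DMSO.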

The target in experiment [2] is human Retinoid X Receptor beta (RXRb), RXRB (gene 6257) (UniProt P28702). In words: ATG_RXRb_TRANS: Attagene TRANS-FACTORIAL HepG2 Assay for human Retinoid X Receptor beta (RXRb) (AID 2283013; active = hit-call score of the fitted dose curve at least 0.9, where 1 is the maximum). Summed up:
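Read-out: reporter mRNA induction via RT-PCR plus capillary electrophoresis fluorescence, analysed as signal increase relative to DMSO. Cells were human HepG2, transiently transfected with GAL4-UAS reporter constructs and chimeric receptor-Gal4 fusions, dosed for 24 h.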

Experiment [3] addresses human Thyroid Receptor alpha (THRa1), THRA (gene 7067) (UniProt P10827). Kind of experiment: ATG_THRa1_TRANS: Attagene TRANS-FACTORIAL HepG2 Assay for human Thyroid Receptor alpha (THRa1) (AID 2283014; active = hit-call score of the fitted dose curve at least 0.9, where 1 is the maximum). The procedure, abridged: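 Reporter transcript induction, read by capillary electrophoresis of 6-FAM-labelled RT-PCR products, reflects activity of a transfected THRa1-Gal4 fusion in HepG2 liver cells. Cells were dosed for 24 h; activity was fitted in the positive direction against DMSO.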

Read-out in experiment [4]: E-selectin (Homo sapiens) (UniProt P16581)
In words: BSK_3C_Eselectin: BioMAP Diversity Plus: 3C Assay for Eselectin Biomarker Activity (AID 2283015). The conditions noted are these: primary human endothelial cells (HUVEC); actives raise or lower the signal. The procedure, abridged: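 ELISA read-out of E-selectin on endothelial monolayers after 24 h chemical treatment. Human umbilical vein primary cells served as the system, with DMSO defining baseline activity for bidirectional fitting.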

Read-out in experiment [5]: Interleukin-1 alpha (IL1a), IL1A (gene 3552)
Kind of experiment: BSK_BE3C_IL1a: BioMAP Diversity Plus: BE3C Assay for Interleukin-1 alpha (IL1a) Biomarker Activity (AID 2283016). The conditions noted are these: primary human bronchial epithelial cells; actives raise or lower the signal. Summed up:
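ELISA read-out of IL-1a from human lung bronchial epithelial primary cells, 24 h post-dose. Gain or loss of signal fitted relative to DMSO negative control.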

Read-out in experiment [6]: Monocyte Chemoattractant Protein-1 (MCP1), CCL2 (gene 6347)
Kind of experiment: BSK_3C_MCP1: BioMAP Diversity Plus: 3C Assay for Monocyte Chemoattractant Protein-1 (MCP1) Biomarker Activity (AID 2283017). The conditions noted are these: primary human endothelial cells (HUVEC); actives raise or lower the signal. The procedure, abridged: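 ELISA read-out of MCP-1 from human umbilical vein endothelial cell cultures harvested 24 h post-dosing. Gain or loss of signal was fitted relative to DMSO.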

Read-out in experiment [7]: Monocyte Chemoattractant Protein-1 (MCP1), CCL2 (gene 6347)
Kind of experiment: BSK_4H_MCP1: BioMAP Diversity Plus: 4H Assay for Monocyte Chemoattractant Protein-1 (MCP1) Biomarker Activity (AID 2283018). The conditions noted are these: primary human endothelial cells (HUVEC); actives raise or lower the signal. The procedure, abridged:
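HUVEC primary cells, 24 h post-dose, MCP-1 by ELISA. Gain or loss of signal fitted bidirectionally vs DMSO baseline. Cytotoxicity: SRB stain (0.1% after 10% TCA fixation), read 560 nm, parallel cultures.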

Read-out in experiment [8]: Human Leukocyte Antigen - DR isotype (HLADR), HLA-DRA (gene 3122)
Kind of experiment: BSK_3C_HLADR: BioMAP Diversity Plus: 3C Assay for Human Leukocyte Antigen - DR isotype (HLADR) Biomarker Activity (AID 2283019). Conditions: primary human endothelial cells (HUVEC); actives raise or lower the signal. The procedure, abridged: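 ELISA readout of surface HLA-DR on human umbilical vein endothelium, taken 24 h after chemical treatment. Gain- and loss-of-signal were both fitted relative to DMSO.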

Read-out in experiment [9]: Interleukin-8 (IL8), CXCL8 (gene 3576)
In words: BSK_3C_IL8: BioMAP Diversity Plus: 3C Assay for Interleukin-8 (IL8) Biomarker Activity (AID 2283020). The conditions noted are these: primary human endothelial cells (HUVEC); actives raise or lower the signal. Summed up:
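HUVEC, 3C stimulation; 24 h compound exposure; IL-8 read by ELISA; gain or loss of signal fitted relative to DMSO control.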

Read-out in experiment [10]: Monokine induced gamma interferon (MIG), CXCL9 (gene 4283)
In words: BSK_3C_MIG: BioMAP Diversity Plus: 3C Assay for Monokine induced gamma interferon (MIG) Biomarker Activity (AID 2283021).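 For AC50: MIG protein level measured by immunoassay in the treated endothelial cultures.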 The conditions noted are these: primary human endothelial cells (HUVEC); actives raise or lower the signal. Summed up: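 HUVEC, 3C system; 24 h chemical exposure; MIG by ELISA; bidirectional fit vs DMSO baseline.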

The target in experiment [11] is human Vitamin D Receptor (VDR), VDR (gene 7421) (UniProt P11473). Kind of experiment: ATG_VDR_TRANS: Attagene TRANS-FACTORIAL HepG2 Assay for human Vitamin D Receptor (VDR) (AID 2283022; active = hit-call score of the fitted dose curve at least 0.9, where 1 is the maximum). The procedure, abridged:
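Steps: transfect HepG2 with GAL4-UAS-driven reporter constructs; dose compounds 24 h; isolate RNA, reverse-transcribe, PCR-amplify with 6-FAM-labelled primer extension and HpaI digestion; quantify fragments by capillary electrophoresis relative to DMSO.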

The nature of experiment [12]: BSK_3C_SRB: Viability Assessment in the BioMAP Diversity Plus: 3C Assay (AID 2283023).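 Note: fitted both ways against DMSO so a hit may be signal rise or drop.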 Conditions: primary human endothelial cells (HUVEC). The procedure, abridged: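 Absorbance at 560 nm of sulforhodamine B-stained (0.1%) total protein served as a cytotoxicity readout in human umbilical vein endothelial cells, 24 h after chemical treatment. Signal was fitted bidirectionally relative to DMSO.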

Read-out in experiment [13]: Matrix Metallopeptidase 1 (MMP1), MMP1 (gene 4312)
In words: BSK_BE3C_MMP1: BioMAP Diversity Plus: BE3C Assay for Matrix Metallopeptidase 1 (MMP1) Biomarker Activity (AID 2283024). The conditions noted are these: primary human bronchial epithelial cells; actives raise or lower the signal. The procedure, abridged:
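ELISA read-out of MMP1 in human lung bronchial epithelial primary cultures, 24 h post-dose; bidirectional curve fit vs DMSO baseline, gain or loss of signal scored.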

A short description of experiment [14]: BSK_3C_Vis: BioMAP Diversity Plus: 3C Assay for Morphology Visualization (AID 2283025).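 Note: fitted both ways so gain or loss versus DMSO counts.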 Conditions: primary human endothelial cells (HUVEC). The procedure, abridged: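 HUVEC, 3C system; light microscopy of morphology at 24 h post-dose. Bidirectional fit vs DMSO baseline. Secondary readout, background-control function.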
Read-out in experiment [15]: Pselectin, SELP (gene 6403)
Kind of experiment: BSK_4H_Pselectin: BioMAP Diversity Plus: 4H Assay for Pselectin Biomarker Activity (AID 2283026). Conditions: primary human endothelial cells (HUVEC); actives raise or lower the signal. Summed up:
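HUVEC, 24 h chemical exposure; P-selectin read by ELISA. Bidirectional curve fit vs DMSO baseline; gain or loss of signal scored.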

Experiment [16] in a line: BSK_4H_SRB: Viability Assessment in the BioMAP Diversity Plus: 4H Assay (AID 2283027).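 For AC50: curves fitted both ways versus DMSO so AC50 may be loss or gain.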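 Note: cells exposed to compound for 24 h before staining.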 Conditions: primary human endothelial cells (HUVEC). Summed up: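 HUVEC, 24 h post-dose; 10% TCA fix, 0.1% SRB stain, A560 nm. Total protein = overt cytotoxicity, parallel to biomarker read. Bidirectional fit vs DMSO baseline.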
A short description of experiment [17]: BSK_BE3C_SRB: Viability Assessment in the BioMAP Diversity Plus: BE3C Assay (AID 2283028).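 For AC50: fitted both ways so AC50 may mark signal gain or loss versus DMSO.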 Conditions: primary human bronchial epithelial cells. The procedure, abridged:
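Cells (human bronchial epithelial, primary) are treated with chemicals, and after 24 h the parallel cultures are fixed in 10% TCA. These are then stained with 0.1% SRB and read at 560 nm. Gain or loss of signal is fitted relative to DMSO.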

Read-out in experiment [18]: Thrombomodulin, THBD (gene 7056)
Kind of experiment: BSK_3C_Thrombomodulin: BioMAP Diversity Plus: 3C Assay for Thrombomodulin Biomarker Activity (AID 2283029). Conditions: primary human endothelial cells (HUVEC); actives raise or lower the signal. The procedure, abridged:
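HUVEC, 3C conditions; compound 24 h; thrombomodulin by ELISA; bidirectional curve fit vs DMSO baseline; parallel SRB total-protein staining for cytotoxicity.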

Read-out in experiment [19]: Urokinase-type plasminogen activator receptor (uPAR), PLAUR (gene 5329)
In words: BSK_4H_uPAR: BioMAP Diversity Plus: 4H Assay for Urokinase-type plasminogen activator receptor (uPAR) Biomarker Activity (AID 2283030). The conditions noted are these: primary human endothelial cells (HUVEC); actives raise or lower the signal. Summed up:
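Cell-surface uPAR ELISA signal, measured 24 h after dosing human umbilical vein endothelial cells, was analyzed with bidirectional fitting relative to DMSO. Parallel SRB staining of total protein tracked overt cytotoxicity.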

Read-out in experiment [20]: Vascular endothelial growth factor receptor 2 (Homo sapiens) (UniProt P35968)
In words: BSK_4H_VEGFRII: BioMAP Diversity Plus: 4H Assay for Vascular endothelial growth factor receptor 2 (VEGFR2) Biomarker Activity (AID 2283031).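 For AC50: cell-surface VEGFR2 protein level quantified by ELISA.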 Conditions: primary human endothelial cells (HUVEC); actives raise or lower the signal. Summed up:
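ELISA read-out of VEGFRII in primary human umbilical vein endothelium, taken 24 h after chemical treatment. Responses are expressed relative to DMSO, with bidirectional fitting.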

Chain of E-selectin (Homo sapiens) (P16581 whole entry, looked up): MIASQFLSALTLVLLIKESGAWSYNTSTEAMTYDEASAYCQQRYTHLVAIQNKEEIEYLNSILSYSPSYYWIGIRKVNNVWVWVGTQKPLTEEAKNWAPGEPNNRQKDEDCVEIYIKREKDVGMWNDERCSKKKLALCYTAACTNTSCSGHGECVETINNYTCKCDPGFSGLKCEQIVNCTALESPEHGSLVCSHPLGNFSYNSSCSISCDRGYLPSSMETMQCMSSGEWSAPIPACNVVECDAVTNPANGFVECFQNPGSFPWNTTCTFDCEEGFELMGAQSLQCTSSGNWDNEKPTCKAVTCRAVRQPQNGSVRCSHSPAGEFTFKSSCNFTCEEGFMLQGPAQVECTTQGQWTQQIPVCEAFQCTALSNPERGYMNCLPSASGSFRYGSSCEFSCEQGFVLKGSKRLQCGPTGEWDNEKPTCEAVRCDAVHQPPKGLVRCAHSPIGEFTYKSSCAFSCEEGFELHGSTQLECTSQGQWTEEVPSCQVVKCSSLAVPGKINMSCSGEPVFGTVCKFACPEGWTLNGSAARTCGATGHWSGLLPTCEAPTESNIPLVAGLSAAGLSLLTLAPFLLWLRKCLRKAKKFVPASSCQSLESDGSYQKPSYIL
Chain of human Retinoid X Receptor beta (RXRb), RXRB (gene 6257) (P28702 whole entry, looked up, the tested form may be a part): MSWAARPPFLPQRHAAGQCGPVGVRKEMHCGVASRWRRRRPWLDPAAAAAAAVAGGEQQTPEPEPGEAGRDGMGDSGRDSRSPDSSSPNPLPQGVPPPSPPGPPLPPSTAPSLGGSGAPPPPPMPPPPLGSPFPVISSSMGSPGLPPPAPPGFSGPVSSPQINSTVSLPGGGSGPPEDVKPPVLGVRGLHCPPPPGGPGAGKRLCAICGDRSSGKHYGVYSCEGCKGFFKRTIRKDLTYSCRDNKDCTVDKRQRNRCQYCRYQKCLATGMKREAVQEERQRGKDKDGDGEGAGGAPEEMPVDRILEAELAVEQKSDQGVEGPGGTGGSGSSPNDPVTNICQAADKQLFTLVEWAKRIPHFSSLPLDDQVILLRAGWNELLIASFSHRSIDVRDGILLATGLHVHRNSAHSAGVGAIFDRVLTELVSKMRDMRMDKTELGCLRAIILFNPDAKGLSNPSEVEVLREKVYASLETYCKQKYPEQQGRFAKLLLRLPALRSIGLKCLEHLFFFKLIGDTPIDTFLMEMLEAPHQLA
Chain of Retinoic acid receptor RXR-alpha (Homo sapiens) (P19793 whole entry, looked up, the tested form may be a part): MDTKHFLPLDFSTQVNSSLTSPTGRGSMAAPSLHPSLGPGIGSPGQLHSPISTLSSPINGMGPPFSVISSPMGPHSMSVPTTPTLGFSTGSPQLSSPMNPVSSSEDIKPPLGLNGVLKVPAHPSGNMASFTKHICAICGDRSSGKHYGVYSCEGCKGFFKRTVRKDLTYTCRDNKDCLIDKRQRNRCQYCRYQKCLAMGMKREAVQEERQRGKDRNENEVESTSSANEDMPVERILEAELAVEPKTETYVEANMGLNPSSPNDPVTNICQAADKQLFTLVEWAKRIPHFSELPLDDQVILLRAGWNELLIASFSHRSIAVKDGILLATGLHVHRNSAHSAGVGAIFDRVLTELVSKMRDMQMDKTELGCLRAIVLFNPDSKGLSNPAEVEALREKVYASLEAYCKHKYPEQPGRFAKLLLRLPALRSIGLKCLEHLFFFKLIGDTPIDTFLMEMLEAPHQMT
Chain of human Vitamin D Receptor (VDR), VDR (gene 7421) (P11473 whole entry, looked up, the tested form may be a part): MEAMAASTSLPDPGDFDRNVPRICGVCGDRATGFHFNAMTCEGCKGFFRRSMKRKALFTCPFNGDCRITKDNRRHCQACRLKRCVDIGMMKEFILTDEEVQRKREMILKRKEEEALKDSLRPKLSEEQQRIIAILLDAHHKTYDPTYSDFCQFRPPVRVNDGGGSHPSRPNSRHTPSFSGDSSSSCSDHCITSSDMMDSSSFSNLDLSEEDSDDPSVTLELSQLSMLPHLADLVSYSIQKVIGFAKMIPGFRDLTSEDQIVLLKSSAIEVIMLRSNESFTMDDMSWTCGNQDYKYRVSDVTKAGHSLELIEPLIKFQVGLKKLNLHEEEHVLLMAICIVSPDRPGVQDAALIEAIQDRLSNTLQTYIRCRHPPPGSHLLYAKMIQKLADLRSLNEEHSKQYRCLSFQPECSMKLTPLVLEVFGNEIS
Chain of human Thyroid Receptor alpha (THRa1), THRA (gene 7067) (P10827 whole entry, looked up, the tested form may be a part): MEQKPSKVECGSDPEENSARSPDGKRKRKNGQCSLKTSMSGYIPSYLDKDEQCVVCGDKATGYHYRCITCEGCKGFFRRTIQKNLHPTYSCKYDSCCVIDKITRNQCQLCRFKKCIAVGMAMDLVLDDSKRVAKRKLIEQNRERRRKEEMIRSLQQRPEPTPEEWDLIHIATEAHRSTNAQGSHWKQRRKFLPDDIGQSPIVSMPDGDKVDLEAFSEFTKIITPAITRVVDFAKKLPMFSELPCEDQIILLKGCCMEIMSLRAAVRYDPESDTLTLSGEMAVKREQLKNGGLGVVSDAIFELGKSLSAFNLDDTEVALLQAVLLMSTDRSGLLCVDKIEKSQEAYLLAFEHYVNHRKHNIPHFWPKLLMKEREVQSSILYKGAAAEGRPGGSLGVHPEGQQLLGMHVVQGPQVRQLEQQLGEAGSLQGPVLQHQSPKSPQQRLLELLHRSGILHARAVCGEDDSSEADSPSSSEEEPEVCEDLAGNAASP

A word on the AC50: it is the concentration at which the activity in the assay is half-maximal. As for `ClC1=C(Cl)[C@]2(Cl)[C@H]3[C@H]([C@@H]4C=C[C@H]3C4)[C@@]1(Cl)C2(Cl)Cl`, the compound was called inactive in experiment [1], in experiment [3], in [5], in experiment [11], in [14] and in experiment [17]. Moreover, the result in experiment [18] was inactive. Moreover, the AC50 in experiment [2] was 10.4 µM (active); in experiment [4], 30.9 µM (active); in experiment [6] it was 32.2 µM (active); in experiment [7], 24.2 µM (active); in experiment [8], 24.9 µM (active); in experiment [9] it was 28.8 µM (active). The AC50 was 37.3 µM (active) in experiment [10]; 26 µM (active) in experiment [12]; 20 µM (active) in experiment [13]; 24.1 µM (active) in [15]; 33.3 µM (active) in experiment [16]; 32.3 µM (active) in experiment [19]. Besides, the AC50 in [20] was 29.4 µM (active).

On to `O=C(O)C1C2CCC(O2)C1C(=O)O` (centres undefined), for which the outcome in experiment [1], in experiment [2], in experiment [3], in experiment [5], in experiment [6] and in experiment [7] was inactive. Moreover, the outcome in [8], in experiment [9], in experiment [10], in experiment [11], in experiment [13] and in experiment [16] was inactive. Moreover, the result in experiment [17], in experiment [18] and in [20] was inactive. Also, the AC50 in experiment [4] was 18.6 µM (active); in experiment [12], 24.4 µM (active); in experiment [14] it was 9.13 µM (active); in experiment [15], 16 µM (active); in [19], 18.6 µM (active).

In the case of `[Cl-].[Cl-].[Hg+2]`, the call in experiment [1], in [2], in experiment [3], in [6], in experiment [11] and in experiment [18] was inactive. The result in [20] was inactive. Moreover, the AC50 is 36.7 µM (active) in experiment [4]; 31 µM (active) in experiment [5]; 30.7 µM (active) in experiment [7]; 30 µM (active) in experiment [8]; 31.1 µM (active) in experiment [9]; 30.9 µM (active) in [10]. For the same compound, the AC50 in experiment [12] is 30.3 µM (active); in experiment [13] it was 31.4 µM (active); in experiment [14] it was 37.5 µM (active); in [16] it was 20 µM (active); in [17], 34.7 µM (active); in [19] it was 30 µM (active).
